Molecules are shown by their SMILES. Where “and” joins values, the source holds several entries; their conditions need not be identical. Equal values may be shown once. More than one record can exist for a structure, and the calls need not agree. Calls of active or inactive are those of the source. Rule for the calls: active = hit-call score of the fitted dose curve at least 0.9, where 1 is the maximum; inactive = score below 0.9.

This assay in a line: CCTE_Shafer_MEA_dev_firing_rate_mean: CCTE's Neural Network Formation Assay for Mean Firing Rate, Shafer Lab (AID 2284031).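 For AC50: curve fitted for loss of firing so AC50 reflects decreased mean firing rate.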 As for the experimental part:
CCTE_Shafer_MEA_dev assay is conducted using Axion Biosystems 48 well microelectrode array (MEA) plates and Maestro recording system. Each well of the MEA plate contains a grid of 16 microelectrodes embedded in the culture surface. Electrically active cells, such as neurons, can be cultured over the electrodes, and electrical activity in these cells can be recorded extracellularly. The spontaneous firing of neurons is captured from each electrode on a microsecond timescale providing both temporally and spatially precise data. […] The CCTE_Shafer_MEA_dev assay uses primary cultures of rat cortical neurons. Recordings are made on days post-plating 5, 7, 9 and 12. As these cultures mature over time, neural networks develop functional activity and form cohesive networks in which electrical activity can be highly coordinated. CCTE_Shafer_MEA_dev_firing_rate_mean is 1 of 19 assay components of the CCTE_Shafer_MEA_dev assay. It measures the frequency of spikes (action potential firings) as the total number of spikes divided by the length of the recording in a microelectrode array (MEA) using Axion Biosystems Maestro 768 channel amplifier with the AxIS adaptive spike detector. The firing rate is averaged across the active electrodes to report a well-mean value. To collapse across multiple recordings made on days post-plating 5, 7, 9 and 12, the trapezoidal area-under-the-curve of the component is calculated.Data from the assay component CCTE_Shafer_MEA_dev_firing_rate_mean was analyzed into 1 assay endpoint. This assay endpoint, CCTE_Shafer_MEA_dev_firing_rate_mean, was analyzed in the negative analysis fitting direction relative to DMSO as the negative control and baseline of activity. Using a type of functional reporter, gain or loss-of-signal activity can be used to understand electrical activity.
On the day prior to culture, each well was coated thoroughly with 150 uL of 0.05% polyethyleneimine (PEI, Sigma Cat P3143) in 50 mM HEPES (Sigma Cat H7523) at a pH of 8. The plate was incubated at 37C for one hour. PEI was rinsed out with 500 uL of sterile water three times. Plates were stored at 4C until the day of culture. This culture was plated at a seeding density of 1.5 x 10^5 cells/well on a 48-well MEA plate, prepared as described above. Cells were administered via a 25 uL media/laminin ([…]; Sigma Cat L2020-1MG) drop directly onto the microelectrode array, as adding the cells with the laminin results in better attachment than pre-coating with laminin. After 2 hours, an additional 475 uL of cortical media was added and the cells returned to the incubator. Exposure starts at day 0 of plating and is continued over twelve days of network development until the experiment is terminated. Cells are fed with fresh medium on DIV 5 and 9, following the recordings on those days. The entire volume of media in the well is exchanged and any vehicle or compound treatment is renewed. Complete details are found in OP-NHEERL/ISTD/SBB/TJS/2015-03-r0 (available on request, email shafer.tim@epa.gov). Measurement of the electrical activity is non-invasive, and recordings can be made from the same plate over multiple different days of the culture. In cortical neurons, this allows for the measurement of extracellular action potentials over the period during which networks form in the MEA plate.
For orientation: AC50 means the midpoint of the concentration-response curve, whichever way the signal moves. Regarding `CC[C@H](C)[C@H]1O[C@]2(C=C[C@@H]1C)C[C@@H]1C[C@@H](C/C=C(\C)[C@@H](O[C@H]3C[C@H](OC)[C@@H](O[C@H]4C[C@H](OC)[C@@H](O)[C@H](C)O4)[C@H](C)O3)[C@@H](C)/C=C/C=C3\CO[C@@H]4[C@H](O)C(C)=C[C@@H](C(=O)O1)[C@]34O)O2` (tested in a mixture with another compound), the AC50 is 0.611 nM (active) and 1.02 nM (active).

Consider `Oc1cc(Cl)ccc1Oc1ccc(Cl)cc1Cl`, for which the AC50 is 10 µM (active).

With `O=C(O)C(F)(F)C(F)(F)C(F)(F)C(F)(F)C(F)(F)C(F)(F)C(F)(F)F`, the molecule was called inactive.

For the molecule `COP(=O)(OC)OC=C(Cl)Cl`, the AC50 is 9.72 µM (active) and the molecule was classed as inactive.

Regarding `CC1(c2ccc(Oc3ccccc3)cc2)OC(=O)N(Nc2ccccc2)C1=O` (stereo not drawn), the AC50 is 8.59 µM (active).

As to `O=C(O)COc1ccc(Cl)cc1Cl`, the molecule was classed as inactive.

With `CCC(C)(C)C(=O)OC1=C(c2ccc(Cl)cc2Cl)C(=O)OC12CCCCC2`, the molecule was classed as inactive.

Turning to `CC(C)N(C(=O)COc1nnc(C(F)(F)F)s1)c1ccc(F)cc1`, the molecule was classed as inactive.

For `ClC1C(Cl)C(Cl)C(Cl)C(Cl)C1Cl` (stereo not drawn), the result was inactive.

Consider `CC1(C)C(C=C(Cl)Cl)C1C(=O)OC(C#N)c1ccc(F)c(Oc2ccccc2)c1` (stereo not drawn), for which the AC50 was 1.15 µM (active) and 9.57 µM (active); the call was inactive.

With `O=[N+]([O-])/N=C1\NCCN1Cc1ccc(Cl)nc1`, the call was inactive.

Consider `O=S(=O)(O)C(F)(F)C(F)(F)C(F)(F)C(F)(F)C(F)(F)C(F)(F)C(F)(F)C(F)(F)F`, for which the result was inactive.

Turning to `COP(=S)(OC)Oc1ccc([N+](=O)[O-])cc1`, the molecule was classed as inactive.

As for `CNC(=O)CSP(=S)(OC)OC`, the AC50 was 79.3 µM (active) and the result was inactive.

In the case of `O=S1OCC2C(CO1)C1(Cl)C(Cl)=C(Cl)C2(Cl)C1(Cl)Cl` (stereo not drawn), the molecule was called inactive.

Source of the values: PubChem BioAssay (EPA / NIEHS).
